Bioassay records deposited in PubChem by National Center for Advancing Translational Sciences (NCATS).
In the library only some 6.9% were active in any assay of this set; here they are far more common.
MCF10A rerep = inducers of DNA re-replication in MCF 10A breast cells | MCF 10A DNA re-replication, Hoechst nuclear intensity, 48 h | Potency, µM (highest dose often 46.1 µM), hits mostly activators | 350,000 tested, 2.9% active; note: nearly all actives have a fitted effect of over 50% in size
KB-3-1 cytotox = kills parental KB-3-1 adenocarcinoma cells | AID 1347075 | Potency, µM (titrated, usually from 46.1 µM), most hits filed as cytotoxic | 400,000 tested, 1.4% active | KB-3-1 viability, CellTiter-Glo ATP luminescence, 72 h; note: nearly all actives have a fitted effect of over 60% in size
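Cells are dispensed, compounds pinned in, plates held at 37 °C for 72 h, then CellTiter-Glo is added and luminescence read after 10 minutes. Cell line: parental KB-3-1 in phenol-red-free DMEM, 10% FBS.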
SW480 rereplic = induces DNA re-replication in SW480 colon adenocarcinoma cells; SW480 DNA re-replication, Hoechst DNA content imaging, 48 h; Potency, µM (highest dose often 46.1 µM), most hits filed as activators; 340,000 tested, 1.8% active; AID 624297; note: nearly all actives have a fitted effect of over 55% in size
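Cells (250 per well) received 23 nL compound or DMSO by pin tool and were kept 48 hr at 37 C, 5% CO2. Nuclei were then stained with Hoechst for 40 min and scanned for DNA content.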
KB-V1 cytotox = kills drug-selected multidrug resistant KB-V1 cells; KB-V1 MDR cells viability, CellTiter-Glo, 72 h; 400,000 tested, 3.4% active; Potency, µM (doses to about 46.1 µM), hits mostly cytotoxic; note: nearly all actives have a fitted effect of over 60% in size
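KB-V1 cells (P-gp-expressing MDR subline of KB-3-1) in phenol-red-free DMEM with 10% FBS were exposed to library compounds over a concentration series for 72 h at 37 degrees C. Viability read by CellTiter-Glo luminescence; concentration-effect curves fitted after normalization.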
S-ASM inh = human S-ASM enzyme inhibition. P17405. placental ASM, HMU-PC fluorogenic substrate, 60 min. Potency, µM (titrated, usually from 57.5 µM), hits mostly inhibitors. 340,000 tested, 0.006% active
Target sequence (P17405 47-631 limits assumed): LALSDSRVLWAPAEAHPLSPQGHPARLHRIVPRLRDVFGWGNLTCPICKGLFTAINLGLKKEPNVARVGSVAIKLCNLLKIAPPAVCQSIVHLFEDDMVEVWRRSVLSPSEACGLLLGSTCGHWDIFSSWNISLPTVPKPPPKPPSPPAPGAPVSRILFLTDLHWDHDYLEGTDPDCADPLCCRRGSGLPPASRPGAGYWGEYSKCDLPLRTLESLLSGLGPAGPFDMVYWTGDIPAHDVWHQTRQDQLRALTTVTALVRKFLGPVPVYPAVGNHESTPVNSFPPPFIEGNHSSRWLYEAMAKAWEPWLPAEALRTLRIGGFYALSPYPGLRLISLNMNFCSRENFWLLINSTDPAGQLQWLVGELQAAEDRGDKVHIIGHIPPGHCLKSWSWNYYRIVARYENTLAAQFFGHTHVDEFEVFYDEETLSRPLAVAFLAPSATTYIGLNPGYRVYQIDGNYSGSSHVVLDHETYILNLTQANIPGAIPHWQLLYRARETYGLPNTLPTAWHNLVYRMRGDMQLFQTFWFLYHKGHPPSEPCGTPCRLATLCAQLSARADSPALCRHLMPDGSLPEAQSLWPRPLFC
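HMU-PC0 cleavage (9 uM final) by human placental ASM, 60 min at 37 °C following 10 min compound exposure at RT; stopped at pH 10, fluorescence Ex 386/Em 447 nm.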
Giardia kill = kills Giardia lamblia; Giardia lamblia trophozoite viability; AID 540267; activity change, % at 7.66 µM, hits read low; 340,000 tested, 0.15% active; in the data active = activity change below about -80%; inconclusive = between about -30% and that limit;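 note: parasites exposed to compound for two days anaerobically before the ATP read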
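Luminescent ATP signal served as the viability read-out, measured 15-30 min after adding ATP detection reagent to trophozoites that had been incubated with compounds for 48 hrs at 37 deg C anaerobically at 100 cells/well.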
Of the large screens only hits and unclear results are named; the others gave an inactive call; ! = repeats disagree. Unless noted, calls come from the whole dose curve; as a rule, active = well fitted curve in the direction sought with a large enough effect; inconclusive = small, poorly fitted or top-dose-only effect, or another doubt; inactive = no such curve, though single readings can be large; an effect the other way counts as inactive or inconclusive.

CCC(=O)[C@@H](C)[C@@H](OC(C)=O)[C@H](C)C[C@@H](C)[C@H]1OC(=O)C[C@@]2(O)CC=C(C)C(O2)C(C)=CCCC[C@H](O[C@H]2C[C@@H](OC(N)=O)[C@H](OC(C)=O)[C@@H](C)O2)C=C[C@H](C)C[C@H]1C	KB-3-1 cytotox 1.3µM (no result: MCF10A rerep, SW480 rereplic, S-ASM inh, Giardia kill)
Cc1ccc(NC(=O)c2ccc(S(=O)(=O)N3CCCCC3)cc2)cc1	none
Clc1ccccc1-c1nnc2sc(-c3ccc4c(c3)OCO4)nn12	MCF10A rerep inconclusive, KB-3-1 cytotox 20.6µM, SW480 rereplic 6.51µM, KB-V1 cytotox 8.2µM
COc1ccc(OCC(=O)Nc2ccccc2O)cc1	KB-V1 cytotox 16µM
Cn1nccc1NS(=O)(=O)c1ccc(C(C)(C)C)cc1	KB-V1 cytotox inconclusive
CCOc1ccc(-c2c(C#N)c(N)nc3sc(C(=O)c4ccccc4)c(N)c23)cc1	none
CCOC(=O)CSC1=C(C#N)C(c2ccccc2OCC)C(C#N)C(=O)N1 (configuration not stated)	MCF10A rerep inconclusive, SW480 rereplic 18µM
O=S(=O)(CCS(=O)(=O)c1ccccc1)c1ccccc1	MCF10A rerep inconclusive, SW480 rereplic 16.4µM
Cc1nn(-c2ccccc2)c(OC(=O)c2ccccc2)c1S(=O)(=O)c1ccccc1	none (no result: MCF10A rerep, SW480 rereplic, S-ASM inh, Giardia kill)
CCOc1ccc(/C=C/c2ccc3ccccc3[n+]2C)cc1OCC	KB-3-1 cytotox inconclusive (no result: MCF10A rerep, SW480 rereplic, S-ASM inh, Giardia kill)
COC(=O)c1cc(C)nc2c1c(=O)nc(SCc1ccccc1C)n2C1CC1	none (no result: MCF10A rerep, SW480 rereplic, S-ASM inh, Giardia kill)
CCN1CCN(c2cc(C)c3cc(NC(=O)c4cc(Br)ccc4Cl)ccc3n2)CC1	KB-V1 cytotox inconclusive (no result: MCF10A rerep, SW480 rereplic, S-ASM inh, Giardia kill)
CC(C)CC(NC(=O)C1CCCCC1)C(=O)N1CCN(c2ccccn2)CC1 (configuration not stated)	KB-V1 cytotox 2.6µM
OC(COc1cccc2ccccc12)CN1CCN(c2ccc(Cl)cc2)CC1 (configuration not stated)	MCF10A rerep inconclusive, KB-V1 cytotox inconclusive, Giardia kill inconclusive
COc1ccc2c(C=O)c[nH]c2c1	none
Nc1nc(N2CCN(C(=O)c3ccco3)CC2)nc2ccc(Br)cc12	MCF10A rerep inconclusive, KB-3-1 cytotox inconclusive, KB-V1 cytotox 20.6µM
CCc1ccc(OCC(=O)Nc2cc(S(=O)(=O)CC)ccc2O)cc1	KB-V1 cytotox 16.4µM
O=C1C2C3C=CC(C3=C(c3ccccc3)c3ccccc3)C2C(=O)N1CCO (configuration not stated)	KB-V1 cytotox 21µM
CCc1oc2ccccc2c1C(=O)c1cc(I)c(O)c(I)c1	MCF10A rerep 3.8µM (no result: KB-3-1 cytotox, KB-V1 cytotox, S-ASM inh, Giardia kill)
O=C(c1cc(-c2ccc(Cl)cc2)on1)N(Cc1cccc(F)c1)Cc1ccco1	none (no result: MCF10A rerep, SW480 rereplic, S-ASM inh, Giardia kill)
O=C(NC1CCCC1)c1sc(=S)n2c1[nH]c(=O)c1ccccc12	MCF10A rerep inconclusive, KB-3-1 cytotox 12µM, SW480 rereplic inconclusive, KB-V1 cytotox inconclusive
COC(=O)c1nc2n(n1)C(c1cc(OC)ccc1OC)C(C(=O)Nc1ccc(C)cc1C)=C(C)N2 (configuration not stated)	none (no result: MCF10A rerep, SW480 rereplic, S-ASM inh, Giardia kill)
O=C(NCCCN1CCOCC1)c1ccc(Cl)cc1	none (no result: KB-3-1 cytotox, KB-V1 cytotox, S-ASM inh, Giardia kill)
CCOc1ccc(CNC(=O)CS(=O)(=O)c2cccc3nsnc23)cc1	KB-V1 cytotox inconclusive (no result: MCF10A rerep, SW480 rereplic, S-ASM inh, Giardia kill)
COC(=O)c1cc(-c2c(C)oc3cc(OC)ccc3c2=O)c(C)o1	KB-V1 cytotox 18µM
COc1ccc(Cl)cc1NC(=O)N1CCN(c2ccccc2OC)CC1	none
Cn1ncc2c(NCCc3ccccc3)nc(Cl)nc21	KB-3-1 cytotox inconclusive, KB-V1 cytotox 4.6µM
Cc1ccc(NS(=O)(=O)c2ccccc2)c(C)c1	none (no result: MCF10A rerep, KB-3-1 cytotox, SW480 rereplic, KB-V1 cytotox, S-ASM inh)
CCc1cc[n+](C2=C([O-])c3ccccc3C(=O)/C2=N\S(=O)(=O)c2cccs2)cc1	MCF10A rerep inconclusive, SW480 rereplic 4.6µM
CCn1c(C(=O)N2CCC(C(=O)NCCc3ccc(C)cc3)CC2)cc2sccc21	none (no result: MCF10A rerep, SW480 rereplic, S-ASM inh, Giardia kill)
